# Test results from PubChem BioAssay (EPA / NIEHS).
# Calls of active or inactive are those of the source. How the source made its calls: active means hit-call score of the fitted dose curve at least 0.9, where 1 is the maximum; inactive means score below 0.9.
# Legend:
# Settings in all cases: mRNA level, 48 h; actives raise or lower the signal
# CYP2C9 (gene 1559) = experiment: LTEA_HepaRG_CYP2C9: Life Technologies and Expression Analysis (LTEA) Assay for CYP2C9 using HepaRG (AID 2283484)
# How it was run: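 HepaRG, 48 h dosing, 8-pt half-log series, top 100 uM, 0.5% DMSO vehicle. Read-out: CYP2C9 transcript by TaqMan qRT-PCR, housekeeping-normalized (ACTB/GAPDH/POLR2A). Gain or loss fitted vs DMSO baseline.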
# CYP2E1 (gene 1571) = experiment: LTEA_HepaRG_CYP2E1: Life Technologies and Expression Analysis (LTEA) Assay for CYP2E1 using HepaRG (AID 2283485)
# How it was run: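 Assay uses 48 h exposure of HepaRG hepatic cells, eight concentrations to 100 uM. Expression of CYP2E1 is quantified by TaqMan qRT-PCR with ACTB, GAPDH and POLR2A normalization; curves fitted in both directions relative to vehicle.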
# CYP4A11 (gene 1579) = experiment: LTEA_HepaRG_CYP4A11: Life Technologies and Expression Analysis (LTEA) Assay for CYP4A11 using HepaRG (AID 2283486)
# How it was run: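 Differentiated HepaRG cells, serum-free induction medium, exposed 48 h in duplicate to 8-point half-log series from 100 uM in 0.5% DMSO. CYP4A11 mRNA measured by qRT-PCR, normalized to ACTB, GAPDH, POLR2A; bidirectional fit versus DMSO.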
# [1] = read-out: Cytochrome P450 3A4 (Homo sapiens) (UniProt P08684); experiment: LTEA_HepaRG_CYP3A4: Life Technologies and Expression Analysis (LTEA) Assay for CYP3A4 using HepaRG (AID 2283487)
# How it was run: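 Differentiated HepaRG cells in serum-free induction medium exposed in duplicate for 48 h to 8 half-log concentrations up to 100 uM in 0.5% DMSO. CYP3A4 mRNA measured by qRT-PCR normalized to ACTB, GAPDH and POLR2A; bidirectional fit versus DMSO.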
# [2] = read-out: DNA damage-inducible transcript 3 (DDIT3), DDIT3 (gene 1649); experiment: LTEA_HepaRG_DDIT3: Life Technologies and Expression Analysis (LTEA) Assay for DNA damage-inducible transcript 3 (DDIT3) using HepaRG (AID 2283488)
# How it was run: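 Eight-point concentration-response (100 uM highest, half-log dilutions) in HepaRG, 48 h, duplicate wells. Endpoint: qRT-PCR mRNA, normalized (ACTB, GAPDH, POLR2A), bidirectional fitting with DMSO as baseline.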
# [3] = read-out: Pro-epidermal growth factor (Homo sapiens) (UniProt P01133); experiment: LTEA_HepaRG_EGF: Life Technologies and Expression Analysis (LTEA) Assay for Epidermal growth factor (EGF) using HepaRG (AID 2283489)
# How it was run: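 Differentiated human HepaRG cells, plated 48 h then switched to serum-free induction medium, were exposed for 48 h to test chemicals (8-point half-log series, top 100 uM, 0.5% DMSO). EGF mRNA was quantified by qRT-PCR, normalized to ACTB, GAPDH, POLR2A.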
# [4] = read-out: Early growth response protein 1 (EGR1) transcription factor, EGR1 (gene 1958); experiment: LTEA_HepaRG_EGR1: Life Technologies and Expression Analysis (LTEA) Assay for Early growth response protein 1 (EGR1) transcription factor using HepaRG (AID 2283490)
# How it was run: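 HepaRG, 48 h exposure, 8-pt half-log series from 100 uM, 0.5% DMSO vehicle; EGR1 transcript by TaqMan qRT-PCR (Fluidigm array), housekeeping-normalized; bidirectional fit relative to DMSO baseline.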
# [5] = read-out: Ezrin (EZR), EZR (gene 7430); experiment: LTEA_HepaRG_EZR: Life Technologies and Expression Analysis (LTEA) Assay for Ezrin (EZR) using HepaRG (AID 2283491)
# How it was run: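 Differentiated human HepaRG cells, 48 h after plating, were exposed in serum-free induction medium for 48 hours to eight half-log concentrations up to 100 uM in 0.5% DMSO. EZR mRNA was measured by TaqMan qRT-PCR, normalized to ACTB, GAPDH and POLR2A, and fitted bidirectionally against DMSO.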
# CYP3A5 (gene 1577) = experiment: LTEA_HepaRG_CYP3A5: Life Technologies and Expression Analysis (LTEA) Assay for CYP3A5 using HepaRG (AID 2283493)
# How it was run: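 Readout was CYP3A5 mRNA by qRT-PCR. HepaRG cultures were exposed for 48 h in serum-free induction medium to chemicals at up to 100 uM, and responses were fitted in both directions relative to DMSO vehicle.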
# [6] = read-out: Fatty Acid-Binding Protein 1 (FABP1), FABP1 (gene 2168); experiment: LTEA_HepaRG_FABP1: Life Technologies and Expression Analysis (LTEA) Assay for Fatty Acid-Binding Protein 1 (FABP1) using HepaRG (AID 2283494)
# How it was run: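 qRT-PCR readout of FABP1 transcript (normalized to three housekeeping genes) after 48 h chemical exposure of HepaRG cells; eight concentrations, half-log steps, max 100 uM, 0.5% DMSO vehicle; gain or loss fitted relative to DMSO baseline.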
# [7] = read-out: Cytochrome P450 4A22 (Homo sapiens) (UniProt Q5TCH4); experiment: LTEA_HepaRG_CYP4A22: Life Technologies and Expression Analysis (LTEA) Assay for Cytochrome P450 4A22 (CYP4A22) using HepaRG (AID 2283495)
# How it was run: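 qRT-PCR of CYP4A22 mRNA (Fluidigm TaqMan, normalized to three housekeeping genes) after 48 h chemical exposure of HepaRG cells; 8-point half-log series, top 100 uM, 0.5% DMSO vehicle. Bidirectional curve fitting vs DMSO baseline.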
# [8] = read-out: Glutathione S-Transferase (GSTA2), GSTA2 (gene 2939); experiment: LTEA_HepaRG_GSTA2: Life Technologies and Expression Analysis (LTEA) Assay for Glutathione S-Transferase (GSTA2) using HepaRG (AID 2283497)
# How it was run: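 qRT-PCR readout of GSTA2 transcript, normalized to three housekeeping genes, fitted bidirectionally against 0.5% DMSO baseline. Differentiated HepaRG cells received compound for 48 h at 8 concentrations (top 100 uM, half-log steps).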
# [9] = read-out: Glutamate-cysteine ligase catalytic (GCLC), GCLC (gene 2729); experiment: LTEA_HepaRG_GCLC: Life Technologies and Expression Analysis (LTEA) Assay for Glutamate-cysteine ligase catalytic (GCLC) using HepaRG (AID 2283498)
# How it was run: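 HepaRG, 48 h exposure, 8-pt half-log series from 100 uM, 0.5% DMSO vehicle; TaqMan qRT-PCR for GCLC mRNA, housekeeping-normalized; bidirectional curve fit vs DMSO baseline.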
# [10] = read-out: growth arrest and DNA damage 45 (GADD45G), GADD45G (gene 10912); experiment: LTEA_HepaRG_GADD45G: Life Technologies and Expression Analysis (LTEA) Assay for growth arrest and DNA damage 45 (GADD45G) using HepaRG (AID 2283499)
# How it was run: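 Differentiated human HepaRG cells in serum-free induction medium were exposed for 48 h to 8 half-log concentrations up to 100 uM in 0.5% DMSO, in duplicate. GADD45G mRNA was measured by TaqMan qRT-PCR, normalised to ACTB, GAPDH and POLR2A, and fitted bidirectionally against DMSO.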
# [11] = read-out: Glutamate-cysteine ligase regulatory (GCLM), GCLM (gene 2730); experiment: LTEA_HepaRG_GCLM: Life Technologies and Expression Analysis (LTEA) Assay for Glutamate-cysteine ligase regulatory (GCLM) using HepaRG (AID 2283500)
# How it was run: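 In this multiplexed HepaRG gene-expression assay, GCLM mRNA change after 48 h treatment (8 concentrations, max 100 uM) was scored against DMSO by bidirectional curve fitting.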
# [12] = read-out: Glutathione S-transferase M3 (GSTM3), GSTM3 (gene 2947); experiment: LTEA_HepaRG_GSTM3: Life Technologies and Expression Analysis (LTEA) Assay for Glutathione S-transferase M3 (GSTM3) using HepaRG (AID 2283501)
# How it was run: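 Differentiated HepaRG cells in serum-free induction medium were exposed in duplicate for 48 h to 8 half-log concentrations up to 100 uM in 0.5% DMSO. GSTM3 mRNA was measured by TaqMan qRT-PCR, normalized to ACTB/GAPDH/POLR2A, and fitted bidirectionally versus DMSO.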
# [13] = read-out: Heat shock 70 kDa protein 1 (HSPA1A), gene 3303; experiment: LTEA_HepaRG_HSPA1A: Life Technologies and Expression Analysis (LTEA) Assay for Heat shock 70 kDa protein 1 (HSPA1A) using HepaRG (AID 2283502)
# How it was run: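 An oxidative-stress marker readout: HepaRG cells treated 48 h in duplicate with an eight-point series (highest 100 uM) had HSPA1A mRNA quantified by TaqMan qRT-PCR. Activity was fitted in both directions using 0.5% DMSO as baseline.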
# [14] = read-out: Hypoxia-inducible factor 1-alpha (Homo sapiens) (UniProt Q16665); experiment: LTEA_HepaRG_HIF1A: Life Technologies and Expression Analysis (LTEA) Assay for Hypoxia-inducible factor 1 (HIF1A) Trancription factor using HepaRG (AID 2283503);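 further: HIF1A transcript by TaqMan qRT-PCR normalized to ACTB GAPDH and POLR2A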
# How it was run: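 Gain- or loss-of-signal HIF1A mRNA changes are fitted against a DMSO baseline. HepaRG cultures receive eight concentrations, highest 100 uM, for 48 h in serum-free induction medium with 0.5% DMSO.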
# [15] = read-out: Cytochrome P450 7A1 (Homo sapiens) (UniProt P22680); experiment: LTEA_HepaRG_CYP7A1: Life Technologies and Expression Analysis (LTEA) Assay for Cytochrome P450 7A1 (CYP7A1) using HepaRG (AID 2283496)
# How it was run: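 Using 0.5% DMSO as vehicle and baseline, chemicals were tested in duplicate over an 8-point range from 100 uM on HepaRG cells for 48 h; qRT-PCR signals were normalised to ACTB, GAPDH and POLR2A.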
# Sequence of Hypoxia-inducible factor 1-alpha (Homo sapiens) (Q16665 whole entry, looked up): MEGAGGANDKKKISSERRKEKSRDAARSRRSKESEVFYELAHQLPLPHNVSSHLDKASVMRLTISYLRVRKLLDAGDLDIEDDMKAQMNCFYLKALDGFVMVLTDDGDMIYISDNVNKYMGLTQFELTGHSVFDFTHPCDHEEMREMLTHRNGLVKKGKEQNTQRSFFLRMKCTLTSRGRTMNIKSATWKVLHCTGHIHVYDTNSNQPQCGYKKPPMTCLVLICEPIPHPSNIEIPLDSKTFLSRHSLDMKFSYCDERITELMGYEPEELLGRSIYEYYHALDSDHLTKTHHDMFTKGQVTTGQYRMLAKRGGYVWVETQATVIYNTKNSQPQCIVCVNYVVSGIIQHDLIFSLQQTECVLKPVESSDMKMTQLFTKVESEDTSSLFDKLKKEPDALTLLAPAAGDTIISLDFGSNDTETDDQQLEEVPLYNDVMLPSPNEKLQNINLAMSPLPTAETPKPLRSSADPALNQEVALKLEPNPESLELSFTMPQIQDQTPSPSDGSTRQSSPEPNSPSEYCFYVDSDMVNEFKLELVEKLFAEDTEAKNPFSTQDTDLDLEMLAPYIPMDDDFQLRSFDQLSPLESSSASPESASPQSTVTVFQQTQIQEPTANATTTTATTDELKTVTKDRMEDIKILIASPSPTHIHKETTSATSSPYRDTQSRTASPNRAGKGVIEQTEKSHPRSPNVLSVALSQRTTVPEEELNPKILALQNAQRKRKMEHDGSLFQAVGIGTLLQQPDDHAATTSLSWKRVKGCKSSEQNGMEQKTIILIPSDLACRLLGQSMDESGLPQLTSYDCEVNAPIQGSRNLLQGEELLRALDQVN
# Sequence of Cytochrome P450 3A4 (Homo sapiens) (P08684 whole entry, looked up): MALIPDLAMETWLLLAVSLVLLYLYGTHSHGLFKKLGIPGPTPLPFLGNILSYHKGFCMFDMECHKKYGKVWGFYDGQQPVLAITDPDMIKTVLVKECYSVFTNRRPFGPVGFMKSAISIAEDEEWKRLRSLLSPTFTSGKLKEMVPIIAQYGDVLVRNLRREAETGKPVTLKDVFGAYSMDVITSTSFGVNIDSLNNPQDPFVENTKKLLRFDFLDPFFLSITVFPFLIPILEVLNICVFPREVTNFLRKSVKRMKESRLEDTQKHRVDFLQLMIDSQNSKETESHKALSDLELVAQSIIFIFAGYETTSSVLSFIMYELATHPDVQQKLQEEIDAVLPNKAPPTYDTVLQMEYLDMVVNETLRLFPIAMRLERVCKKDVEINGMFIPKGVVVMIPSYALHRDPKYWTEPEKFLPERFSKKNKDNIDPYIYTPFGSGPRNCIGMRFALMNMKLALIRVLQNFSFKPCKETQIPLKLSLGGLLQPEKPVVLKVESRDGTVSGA
smiles,measurement,setting,value
CSc1ccc(Oc2ccc(S(N)(=O)=O)cc2CN(C)C)cc1C,outcome,CYP2C9 (gene 1559),inactive
same,AC50,CYP2E1 (gene 1571),47.6 µM (active)
same,AC50,CYP4A11 (gene 1579),77.5 µM (active)
same,AC50,[1],14 µM (active)
same,AC50,[2],75.2 µM (active)
same,outcome,[3],inactive
same,outcome,[4],inactive
same,outcome,[5],inactive
same,outcome,CYP3A5 (gene 1577),inactive
same,outcome,[6],inactive
same,AC50,[7],85.1 µM (active)
same,outcome,[8],inactive
same,outcome,[9],inactive
same,AC50,[10],50 µM (active)
same,outcome,[11],inactive
same,outcome,[12],inactive
same,outcome,[13],inactive
same,outcome,[14],inactive
COc1ccc(OC(F)(F)F)cc1CN[C@H]1CCCN[C@H]1c1ccccc1,AC50,CYP2C9 (gene 1559),83.7 µM (active)
same,AC50,CYP2E1 (gene 1571),16.8 µM (active)
same,AC50,CYP4A11 (gene 1579),9.12 µM (active)
same,AC50,[1],91.9 µM (active)
same,AC50,[3],50 µM (active)
same,AC50,[4],86.6 µM (active)
same,outcome,[5],inactive
same,AC50,CYP3A5 (gene 1577),78.5 µM (active)
same,AC50,[6],77.9 µM (active)
same,AC50,[7],15.8 µM (active)
same,AC50,[8],5.08 µM (active)
same,AC50,[9],90.1 µM (active)
same,outcome,[10],inactive
same,outcome,[11],inactive
same,outcome,[12],inactive
same,AC50,[13],73.3 µM (active)
same,outcome,[14],inactive
CC(C)NCC(O)c1ccc(O)c(O)c1 (centres undefined),AC50,CYP2C9 (gene 1559),0.175 µM (active)
same,AC50,CYP2E1 (gene 1571),0.304 µM (active)
same,outcome,CYP4A11 (gene 1579),inactive
same,outcome,[3],inactive
same,outcome,[4],inactive
same,AC50,[5],1.8 µM (active)
same,AC50,CYP3A5 (gene 1577),0.153 µM (active)
same,AC50,[6],0.479 µM (active)
same,outcome,[7],inactive
same,AC50,[15],0.212 µM (active)
same,AC50,[8],0.222 µM (active)
same,outcome,[9],inactive
same,outcome,[10],inactive
same,outcome,[11],inactive
same,AC50,[12],0.273 µM (active)
same,AC50,[13],0.116 µM (active)
CN(C)C(=O)NC1(c2ccccc2)CCN(CCC[C@]2(c3ccc(Cl)c(Cl)c3)CCCN(C(=O)c3ccccc3)C2)CC1,AC50,CYP2C9 (gene 1559),19.7 µM (active)
same,AC50,CYP2E1 (gene 1571),17.7 µM (active)
same,AC50,CYP4A11 (gene 1579),23.6 µM (active)
same,AC50,[2],18.1 µM (active)
same,outcome,[3],inactive
same,AC50,[4],23.1 µM (active)
same,AC50,[5],23.4 µM (active)
same,outcome,CYP3A5 (gene 1577),inactive
same,AC50,[6],20.5 µM (active)
same,AC50,[7],23.7 µM (active)
same,AC50,[15],22.2 µM (active)
same,AC50,[8],20.3 µM (active)
same,AC50,[9],21.9 µM (active)
same,AC50,[10],20.4 µM (active)
same,AC50,[11],12.5 µM (active)
same,outcome,[12],inactive
same,AC50,[13],20.5 µM (active)
same,outcome,[14],inactive
